High-throughput results: PubChem, Paczesny and Yang Labs, IUPUI and University of Michigan
ST2 inh – inhibitors of human ST2 (IL1RL1) binding to IL-33; actives 2.3% (n = 78,000); AlphaLISA ST2-Fc/biotin-IL-33 interaction, 1 h; Q01638; inhibition, % for hits at 17 µM; in the data active means inhibition above about 30%
Target sequence (Q01638 whole entry, looked up): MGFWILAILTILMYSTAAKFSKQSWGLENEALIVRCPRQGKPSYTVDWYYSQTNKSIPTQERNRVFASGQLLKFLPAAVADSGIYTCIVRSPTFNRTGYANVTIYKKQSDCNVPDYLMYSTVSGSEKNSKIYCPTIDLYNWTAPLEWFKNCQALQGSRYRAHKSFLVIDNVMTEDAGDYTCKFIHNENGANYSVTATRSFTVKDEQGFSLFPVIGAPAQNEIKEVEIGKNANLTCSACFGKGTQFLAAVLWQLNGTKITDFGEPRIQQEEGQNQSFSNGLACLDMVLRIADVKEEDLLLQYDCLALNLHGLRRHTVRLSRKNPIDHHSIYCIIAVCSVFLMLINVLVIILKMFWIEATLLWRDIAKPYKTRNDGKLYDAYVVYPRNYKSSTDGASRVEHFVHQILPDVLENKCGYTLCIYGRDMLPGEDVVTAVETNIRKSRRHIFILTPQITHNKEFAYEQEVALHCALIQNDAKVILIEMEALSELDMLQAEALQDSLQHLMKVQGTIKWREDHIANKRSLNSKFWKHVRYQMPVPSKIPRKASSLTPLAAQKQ
Numbers without * were called inactive; i = inactive; ! = a repeat was not active. The entries come from a sample that favours hits as a whole.

SMILES	ST2 inh
COc1cc([N+](=O)[O-])cc(C=Nc2ccc(-c3nc4c(C)cccc4o3)cc2)c1O	i
O=c1/c(=C\c2ccc(-c3ccccc3[N+](=O)[O-])o2)sc2nc3ccccc3n12	i
CCCCOC(=O)Nc1ccc(OC)cc1[N+](=O)[O-]	47%*
CC(Sc1nc2c(c(=O)n1-c1ccc(F)cc1)SCC2)c1ccccc1 (stereo not given)	i
Cc1ccc2[nH]c3c(c2c1)CN(Cc1ccccc1)CC3	i
COc1ccc(OC)c(C2C(C#N)=C(N)Oc3cc(O)c(Cl)cc32)c1 (stereo not given)	i
COc1ccc(/C=C(\C#N)c2nc3ccccc3[nH]2)c(OC)c1	i
CC(C)c1ccc(/C=C/C(=O)Nc2cccc(NC(=O)c3ccco3)c2)cc1	i
COc1cc2c3c(c1)C(C)CC(C)(C)N3C(=O)C2=O (stereo not given)	40%*
CCC(C)n1c(Cc2ccc(O)cc2)n[nH]c1=O (stereo not given)	33%*
CC(C)CN1C(=O)c2ccc(S(=O)(=O)c3ccc4c(c3)C(=O)N(CC(C)C)C4=O)cc2C1=O	i
NCCCCC(=O)O	i
Cc1cc(=O)[nH]c(SC(C(=O)O)c2ccccc2)n1 (stereo not given)	i
CO[C@H]1CN(C(=O)c2c(-c3ccccc3)ccnc2C)CC[C@H]1N	i
COc1cc(C(=O)Nc2c(C(=O)Nc3ccccc3F)oc3ccccc23)cc(OC)c1OC	i
O=C(NCc1ccccc1)N1Cc2[nH]cnc2C[C@H]1c1nc(-c2ccc3c(c2)OCO3)no1	i
NC1=NC(=O)/C(=C\c2ccc(-c3ccc(Cl)c([N+](=O)[O-])c3)o2)S1	40%*
Cc1nc2ccccc2c2c1C(=O)N(c1ccc(C(N)=O)cc1)C2=O	i
CC(C)Oc1ccc(C(=O)Nc2cccc(-c3nc4ncccc4o3)c2)cc1	i
COc1ccc(N2CCCS2(=O)=O)cc1NC(=O)COc1cccc(C)c1	i
O=C1C=CC(=NS(=O)(=O)c2ccc(Cl)cc2)c2ccccc21	60%*
Cc1ccc2oc(-c3ccc(NC(=O)c4cccnc4)cc3O)nc2c1	i
O=[N+]([O-])c1cccc(C=Nc2ccc(-c3nc4ncccc4o3)cc2)c1O	i
O=C(c1cnsn1)N1CCc2c(cc(-c3ccc(F)cc3F)c(=O)n2Cc2ccccn2)C1	i
Cc1csc2ncc(C(=O)Nc3ccc4c(c3)OCO4)c(=O)n12	i
SMILES	ST2 inh
O=C(c1nc(N2CCCC2)nc2c1CCCC2)N1CCN(Cc2ccc3c(c2)OCO3)CC1	32%*
Cc1cc(C)cc(N(C(=O)CC2CCCCC2)C2C=CS(=O)(=O)C2)c1 (stereo not given)	i
Cc1cc2n(n1)C(c1ccc(Cl)cc1)CC(c1ccccc1)=N2 (stereo not given)	30%*!
COc1nc(C)cc(C)c1CNC(=O)CC1C(=O)NCCN1CC(C)C (stereo not given)	i
Cc1ccc(-c2ccc(/C=C3/C(=O)NN(c4ccc(F)cc4)C3=O)o2)c([N+](=O)[O-])c1C	42%*
O[C@@H]1C[C@@H](c2nc(-c3ccc4c(c3)OCO4)no2)N(Cc2ccc(Cl)cc2)C1	i
CC(=O)c1cc(C#N)c(SCc2ccc(C(C)(C)C)cc2)nc1C	i
COc1cc(C(Nc2cc(C)ccn2)c2ccc3cccnc3c2O)ccc1O (stereo not given)	i
Cn1cnc2cc(NCc3ccc(Br)cc3)ccc21	i
CCN(CC)CCNC(=O)C1(O)c2ccccc2NC(=O)N1c1ccccc1 (stereo not given)	i
COc1cccc(CC2CN(c3cc(OC)nc(OC)n3)CCO2)c1 (stereo not given)	i
COc1cccc(-n2c(O)c(C=Nc3ccc(Cl)cc3)c3ccccc3c2=O)c1	i
CCNc1nc(N2CCCC2)nc(N2CCC(Cc3ccccc3)CC2)n1	57%*
O=C1NC[C@@H](CCC(=O)N2CCc3ccccc32)N2C[C@@H](NCc3ccc(F)cc3)C[C@@H]12	i
CC(C)(C)c1ccc(C(=O)Nc2sc3c(c2C(N)=O)CCCC3)cc1	i
CCOC(=O)c1ccc(Nc2c3c(nc4ccccc24)CCC3)cc1	i
Cc1ccc(OCC(=O)Nc2cccc(C(F)(F)F)c2)c(C)c1	i
CCC(=O)N1CCc2cc(Br)cc(S(=O)(=O)NCCN3CCCC3)c21	i
O=C(c1ccc(S(=O)(=O)N2CCCC2)cc1)N1CCN=C1SCc1ccc(Cl)cc1	i
COC(=O)C1CCN(C(=O)CC2(c3ccc(-c4ccccc4)cc3)CC(=O)N(C3CC3)C2=O)CC1 (stereo not given)	i
COc1ccc(NC(=O)c2ccccc2Br)cc1	i
COCCNC(=O)CN1C(=O)/C(=C\c2ccc(Cl)cc2)Sc2ccccc21	i
COC(=O)c1c(C)oc2ccc(OC(=O)C(C)C)cc12	i
CCN(CC)C(=O)c1cn(C)c(=O)c2cc(OC)c(OC)cc12	i
COc1ccc(-c2ccc[nH]2)cc1	42%*
SMILES	ST2 inh
Cn1c(=O)c2c(SCc3cccnc3)nc(-c3cccs3)nc2n(C)c1=O	i
O=C(NC1CCCCC1)[C@@H]1Cc2nc[nH]c2CN1Cc1cc2ccccc2o1	i
CCCCN1C(=O)S/C(=C\c2cc(C)n(C)c2C)C1=O	39%*
COc1ccccc1-n1cc(C(=O)N2[C@@H]3CC[C@H]2CNC(=O)C3)cn1	i
O=C(CSc1nc2c(c(=O)n1-c1ccc(Cl)cc1)SCC2)Nc1ccc(Cl)cc1	i
COc1ccccc1/C=C/C1=NC(=C\c2cccc([N+](=O)[O-])c2)/C(=O)O1	i
COc1ccc(NC(=O)CN2C(=O)c3ccc([N+](=O)[O-])cc3C2=O)c(OC)c1	i
O=C(NCc1cccnc1N1CCc2ccccc2C1)c1cccc2c1OCC2	i
CC12CN3CC(C)(CN(C1)C31C(=O)N(Cc3ccccc3)c3ccccc31)C2=O (stereo not given)	i
CC(O)c1nc2ccccc2n1CCCOc1ccccc1 (stereo not given)	i
Cc1cccc(C)c1-c1ccc(-c2nn[nH]n2)cc1	i
CC1=C(C(=O)Nc2cccnc2)C(c2ccc(OCc3ccccc3)cc2)n2ncnc2N1 (stereo not given)	i
O=C(c1ccc2c(c1)OCO2)C1CCCN(Cc2cccn2-c2ccccn2)C1 (stereo not given)	i
COc1ccc(-c2ccc(/C=C3\C(=O)N(c4cccc(Cl)c4)N=C3C)o2)cc1[N+](=O)[O-]	49%*
Nc1ccc2[nH]c3ccccc3c2c1	66%*
CCN1C(=O)CSC1=NC(C)Cc1ccccc1 (stereo not given)	i
O=C1NC(=O)c2ccc3c4c(ccc1c24)C(=O)N(c1ccc(Cl)cc1)C3=O	i
Cc1ccnc(C(NCc2nc(-c3ccco3)no2)C2CC2)c1 (stereo not given)	i
Cc1c(-c2ccccc2)sc(N)c1C#N	33%*
O=c1ccnc(SCc2ccc(Br)cc2)[nH]1	i
Cc1ccsc1C(CNC1CCSCC1)N(C)C (stereo not given)	i
Cc1ccc(-n2c(SCC(=O)Nc3cc(C)ccc3C)nc3c(c2=O)SCC3)cc1	i
C=C(C)COc1ccc2c3c(c(=O)oc2c1)CCC3	i
COc1ccc(CCNC(=O)CC(c2ccccc2)c2ccccc2)cc1OC	i
COc1ccc(N2C(=O)NC(=O)/C(=C/c3cc(Br)c(O)c([N+](=O)[O-])c3)C2=O)cc1	i
SMILES	ST2 inh
CSCCCNC(=O)C1CCC(=O)N(CCN2CCOCC2)C1 (stereo not given)	i
CC1C(=O)C(C)C(c2ccc(F)cc2)NC1c1ccc(F)cc1 (stereo not given)	i
Cc1ccc(Cc2c(C)nc3nc(SCC(=O)NC4CC4)nn3c2C)cc1	i
COc1cc(C=Nc2c(C)n(C)n(-c3ccccc3)c2=O)cc([N+](=O)[O-])c1O	i
Cc1ccc(Nc2cc(C)nc(N3CCN(S(=O)(=O)c4c(C)cc(C)cc4C)CC3)n2)cc1	i
Cc1cccc(NC(c2ccccc2)c2ccc3ccc(C)nc3c2O)n1 (stereo not given)	36%*
